Screens (PubChem BioAssay)
Most compounds without a hit are left out; they make up all but 1.4% or so of the library.
TCR act: activates T cell receptor signaling. Potency, µM (top dose mostly 9.22 µM), for the others: at the highest dose activation of IL-2 secretion, hits mostly activators. primary human leukocytes, anti-CD3, IL-2 HTRF, 48 h. AID 504894. 330,000 tested, under 10 active; further: % of control where 0% means no effect
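HTRF read-out of IL-2 secretion: europium cryptate donor excited at 320nm, d2 acceptor emission at 665nm. Cells were primary human leukocytes incubated 48 hr with compounds and a-CD3 beads, supplying TCR signal only.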
IL-2 act: IL-2 activation | IL-2 activation reporter assay, cell-based qHTS; stimulated with anti-CD3/CD4/CD28 beads; in transgenic mouse T cells | activation, % (series mostly up to about 46 µM) | 360,000 tested, 0.065% active; in the data active means activation above about 50%; inconclusive means mostly about 30% to 49%; further: 0% is about no effect
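Using fluorescent plate cytometry, EGFP and DsRed are detected in transgenic mouse T cells stimulated 18 h at 37 degrees C with antibody-coated beads after 60 min compound pretreatment.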
uPA generation: inhibitors of cell surface uPA generation. cell surface uPA generation assay, qHTS. Potency, µM (titrated, usually from 38.3 µM), for the others: at the highest dose activity change, negative = inhibition, usual class: inhibitors. 330,000 tested, 0.31% active; active means well fitted inhibition curve with a large enough effect; inconclusive means small, poorly fitted or top-dose-only effect; inactive means no such curve, though single readings can be large or run the other way; tested in mouse RAW 264.7 cells; further: potency means the concentration at half of the fitted maximal effect; on the % scale 0 is the no-effect control and ±100 the full control effect; nearly all actives have a fitted effect of over 55% in size
p53 reactivator: re-activators of mutant p53 | AID 504706 | 320,000 tested, 0.063% active | H1299 p53-A138V BP100-luciferase reporter, luminescence, 24 h | Potency, µM (doses to about 92.2 µM), for the others: top-dose activity change, positive = activation, hits mostly activators; further: potency means the concentration at half of the fitted maximal effect; % of control where 0% means no effect; nearly all actives have a fitted effect of over 45% in size
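p53-null H1299 cells stably carrying temperature-sensitive p53-A138V and a BP100-luciferase reporter were pinned with compounds (4-point, 1:5 series) and held 24 hrs at 37 deg C. Luminescence was read 10 min after detection reagent.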
BRCA1 expr act: increases BRCA1 expression; MCF7-BRCA1-FFLuc reporter, luminescence, 48 h; response scale: scaled: vehicle 0%, 10 µM genistein 100%; Potency, µM (series often up to 46.1 µM), inactives show at the highest dose activation, usual class: activators; 380,000 tested, 1.1% active; AID 624202; further: potency means the concentration at half of the fitted maximal effect; nearly all actives have a fitted effect of over 80% in size
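First, MCF7-BRCA1-FFLuc cells (2000/well) attach for 2 h; next, compounds are pin-added and incubated 48 h at 37 °C; finally, luciferase reagent is added and luminescence read after 15 min.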
Numbers without * were called inactive; ? = inconclusive; nt = no result given; [ ] = dose if it differs, or a comment. Unless noted, the call rests on the fitted dose curve; in most records, active means well fitted curve in the direction sought with a large enough effect; inconclusive means small, poorly fitted or top-dose-only effect, or another doubt; inactive means no such curve, though single readings can be large; an effect the other way counts as inactive or inconclusive.

SMILES	TCR act	IL-2 act	uPA generation	p53 reactivator	BRCA1 expr act
O=[N+]([O-])c1cc(Cl)ccc1-c1nc(-c2ccccc2)no1	4.9%	-0.3	-7.2%	?	2.82µM*
Cc1nc(C)c(-c2csc(Nc3ccc(N)cc3)n2)s1	0.2%	-1.0	4.47µM*	nt	-55.2%
O=C1CCC/C(=N\NC(=O)c2ccc(COc3ccccc3-c3ccccc3)cc2)C1	2.2%	1.6	11.6%	-3.4%	16.7%
Cc1cc(C)c(S(=O)(=O)NCCc2cc3ccc(C)cc3[nH]c2=O)c(C)c1	nt	nt	nt	nt	4.0%
Cc1cc(C)nc(CCNC(=O)c2cc(COc3c(F)cccc3F)on2)n1	3.8%	0.7	-1.5%	-1.3%	-1.3%
COC(=O)CNC(=O)C1CCN(C(=O)OCc2ccccc2)CC1	8.8%	0.3	5.2%	?	95.9%
N=c1c2c(n(Cc3ccc(Br)cc3)c3c1CCC3)CCCC2	-0.5%[46.1 µM]	-1.6	3.98µM*	-13.0%	-27.7%
CCOC(=O)c1c(NC(=O)CSc2cn(CCNC(=O)c3ccc(OC)c(OC)c3)c3ccccc23)sc2c1CCC2	nt	nt	nt	nt	-28.8%
CCC(C)(C)NC(=O)c1ccc(Sc2nncn2C)c([N+](=O)[O-])c1	-4.4%[46.1 µM]	-1.1	6.0%	23.4%	-3.4%
COc1ccc(/C=C/c2ccncc2)cc1	-15.8%	-0.8	-2.9%	7.1%	10µM*
Cc1ccc(S(=O)(=O)C(NC(=O)c2ccccc2)=C(Cl)Cl)cc1	1.7%	-2.4	-16.4%	nt	-80.2%
COc1ccc2cc(C(N)=O)c(=Nc3ccc(C)cc3)oc2c1	-7.3%	-2.5	nt	13.0%	?
CN(C)c1ccc(C=Cc2cnccn2)cc1	2.2%	0.4	-13.5%	nt	?
COC(=O)c1sc(-c2cccs2)cc1N	3.4%	-0.4	-7.6%	9.0%	12.6µM*
Cc1cc(C)cc(NC(=O)c2cc(Cl)sc2Cl)c1	-0.5%[46.1 µM]	-2.2	-0.7%	-3.4%	10.6%
COc1cccc(/C=N/NC(=O)NC23CC4CC(CC(C4)C2)C3)c1O	1.7%	-4.0	-10.9%	nt	-55.2%
CCOC(=O)c1[nH]c2ccccc2c1NC(=O)c1ccc(OC(C)C)cc1	nt	nt	nt	nt	-7.1%
CCCCn1nc(C(=O)NCC(c2cccs2)N2CCOCC2)c2ccccc2c1=O (centres undefined)	-1.9%	-0.5	11.2µM*	3.3%	-30.0%
Cc1cccc(NC(=O)CSc2nnc(-c3ccccc3C)o2)c1	-4.6%	2.1	-6.4%	?	12.6µM*
O=C(NC1=NCCS1)c1ccccc1Br	1.5%	1.4	1.4%	nt	17.6%
COc1cc(OC)c(NC(=O)CSc2nccn2C)cc1Cl	nt	nt	nt	nt	-40.8%
N#C/C(C(=O)N1CCCCC1)=C1\Nc2ccccc2S1	-1.4%	-0.3	-3.0%	?	8.91µM*
COc1ccc(NC(=O)/C(C#N)=C\c2ccc(-c3cccc(C(=O)O)c3C)o2)cc1	-2.1%	-1.7	-5.0%	7.3%	82.0%
CN(C)c1cccc(C(=O)Nc2ccc(N3CCOCC3)cc2)c1	3.8%	-3.4	nt	1.1%	11.2µM*
COc1ccccc1NC(=O)CSc1nnc(N)s1	nt	nt	nt	nt	7.5%
SMILES	TCR act	IL-2 act	uPA generation	p53 reactivator	BRCA1 expr act
COc1c(C)cccc1C(=O)Nc1ccc(CN2CCOCC2)cc1	-10.4%	-0.1	-4.3%	?	2.51µM*
N/C(Cc1cccs1)=N\OC(=O)COc1ccccc1Cl	-13.5%	-0.6	-5.0%	?	12.6µM*
O=C(Cn1cc(C(F)(F)F)cc(Cl)c1=O)NCc1ccc(F)cc1	7.9%	4.8	-5.8%	?	11.2µM*
CN(C)c1cccc(C(=O)Nc2cccc(S(=O)(=O)NC3=NCCC3)c2)c1	-5.2%	-3.4	-8.1%	-4.0%	3.98µM*
O=c1oc2c(CN3CCOCC3)c(O)ccc2c2c1CCCC2	-1.3%	-0.4	-0.2%	1.8%	11.0%
CN(C)CCCNc1cc(O)c2ncccc2c1	-1.6%	-0.4	3.98µM*	-14.6%	-48.6%
O=C(NNc1ccccc1)OCc1ccccc1	nt	-1.7	nt	nt	11.2µM*
COc1ccccc1CNC(=O)CSc1ncc(S(=O)(=O)c2ccc(C)c(Cl)c2)c(=O)[nH]1	nt	nt	nt	nt	5.4%
